Measurements reported in the supplement of paper PMC10849652.
Of roughly 8,800 targets only a part is listed; those with a hit were picked by preference. About 0.5% of all pairs of compound and target were hits. A number with no mark means an inactive call.

compound: NC(=O)Nc1cc(-c2cccc(F)c2)sc1C(=O)N[C@H]1CCCNC1; test: log2 fold change, soluble protein after heating vs DMSO (PISA); higher = thermal stabilisation; K562 lysate, 10 uM; active = over 0.2 and 3.5 SD of the protein, either way, in both replicates (recomputed)
Summary of the method: (§1)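 Values give the log-two fold change in thermal stability against solvent controls, from duplicates. Crude K562 extract at 1 mg/mL protein, made by dounce homogenisation in PBS pH 7.4 with 1 mM MgCl2, was treated with 10 μM compound for 30 min. After 3 min heating across 48°C-58°C, aliquots were pooled, adjusted to 0.5% NP-40 at 4°C and centrifuged at 21,000xg for 90 min. The supernatant was measured by TMTpro 16plex LC-MS/MS with channel sums equalised.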

Sequence of UniProt Q14694 (Q14694 whole entry, looked up): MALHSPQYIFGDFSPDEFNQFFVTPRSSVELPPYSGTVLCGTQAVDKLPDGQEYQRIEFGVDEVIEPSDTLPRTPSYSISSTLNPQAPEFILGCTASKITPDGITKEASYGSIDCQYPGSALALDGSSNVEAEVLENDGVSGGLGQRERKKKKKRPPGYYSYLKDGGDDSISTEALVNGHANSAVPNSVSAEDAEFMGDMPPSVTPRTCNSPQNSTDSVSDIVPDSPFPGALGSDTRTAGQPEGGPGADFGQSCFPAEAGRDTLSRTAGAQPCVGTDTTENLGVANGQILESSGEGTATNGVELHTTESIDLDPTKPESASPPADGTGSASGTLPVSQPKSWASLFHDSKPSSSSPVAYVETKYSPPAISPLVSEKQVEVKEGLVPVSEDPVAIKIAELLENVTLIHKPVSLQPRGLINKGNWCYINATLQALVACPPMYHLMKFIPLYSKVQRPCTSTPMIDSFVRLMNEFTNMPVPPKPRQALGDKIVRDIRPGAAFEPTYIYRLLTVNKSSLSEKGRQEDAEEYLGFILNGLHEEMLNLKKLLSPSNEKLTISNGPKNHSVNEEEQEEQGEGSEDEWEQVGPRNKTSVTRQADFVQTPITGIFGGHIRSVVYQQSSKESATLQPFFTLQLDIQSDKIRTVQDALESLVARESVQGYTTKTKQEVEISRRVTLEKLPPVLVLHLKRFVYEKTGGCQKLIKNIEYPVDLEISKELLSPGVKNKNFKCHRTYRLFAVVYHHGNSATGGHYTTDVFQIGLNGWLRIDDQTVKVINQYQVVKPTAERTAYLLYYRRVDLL
Sequence of UniProt P22695 (P22695 whole entry, looked up): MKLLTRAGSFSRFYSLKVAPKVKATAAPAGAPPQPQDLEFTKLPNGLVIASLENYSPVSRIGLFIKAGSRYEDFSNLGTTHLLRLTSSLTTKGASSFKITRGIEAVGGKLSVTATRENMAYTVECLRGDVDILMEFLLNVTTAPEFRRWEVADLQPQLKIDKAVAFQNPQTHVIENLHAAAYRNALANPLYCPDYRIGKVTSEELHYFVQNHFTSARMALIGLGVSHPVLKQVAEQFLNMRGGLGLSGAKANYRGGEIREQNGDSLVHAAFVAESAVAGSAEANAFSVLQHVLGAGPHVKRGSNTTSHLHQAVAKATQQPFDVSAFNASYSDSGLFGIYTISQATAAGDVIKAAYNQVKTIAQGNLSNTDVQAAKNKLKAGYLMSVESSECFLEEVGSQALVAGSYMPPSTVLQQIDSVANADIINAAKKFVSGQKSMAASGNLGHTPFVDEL
Sequence of UniProt Q96GY0 (Q96GY0 whole entry, looked up): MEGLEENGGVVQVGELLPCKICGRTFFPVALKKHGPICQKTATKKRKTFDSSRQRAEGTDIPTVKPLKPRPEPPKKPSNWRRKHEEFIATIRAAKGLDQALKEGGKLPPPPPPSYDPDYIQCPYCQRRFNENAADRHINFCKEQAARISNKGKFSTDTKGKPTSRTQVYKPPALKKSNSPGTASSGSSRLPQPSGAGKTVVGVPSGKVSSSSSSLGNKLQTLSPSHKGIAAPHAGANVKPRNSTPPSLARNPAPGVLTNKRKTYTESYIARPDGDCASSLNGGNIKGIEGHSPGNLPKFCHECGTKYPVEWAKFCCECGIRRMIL
Sequence of UniProt Q9NUA8 (Q9NUA8 whole entry, looked up): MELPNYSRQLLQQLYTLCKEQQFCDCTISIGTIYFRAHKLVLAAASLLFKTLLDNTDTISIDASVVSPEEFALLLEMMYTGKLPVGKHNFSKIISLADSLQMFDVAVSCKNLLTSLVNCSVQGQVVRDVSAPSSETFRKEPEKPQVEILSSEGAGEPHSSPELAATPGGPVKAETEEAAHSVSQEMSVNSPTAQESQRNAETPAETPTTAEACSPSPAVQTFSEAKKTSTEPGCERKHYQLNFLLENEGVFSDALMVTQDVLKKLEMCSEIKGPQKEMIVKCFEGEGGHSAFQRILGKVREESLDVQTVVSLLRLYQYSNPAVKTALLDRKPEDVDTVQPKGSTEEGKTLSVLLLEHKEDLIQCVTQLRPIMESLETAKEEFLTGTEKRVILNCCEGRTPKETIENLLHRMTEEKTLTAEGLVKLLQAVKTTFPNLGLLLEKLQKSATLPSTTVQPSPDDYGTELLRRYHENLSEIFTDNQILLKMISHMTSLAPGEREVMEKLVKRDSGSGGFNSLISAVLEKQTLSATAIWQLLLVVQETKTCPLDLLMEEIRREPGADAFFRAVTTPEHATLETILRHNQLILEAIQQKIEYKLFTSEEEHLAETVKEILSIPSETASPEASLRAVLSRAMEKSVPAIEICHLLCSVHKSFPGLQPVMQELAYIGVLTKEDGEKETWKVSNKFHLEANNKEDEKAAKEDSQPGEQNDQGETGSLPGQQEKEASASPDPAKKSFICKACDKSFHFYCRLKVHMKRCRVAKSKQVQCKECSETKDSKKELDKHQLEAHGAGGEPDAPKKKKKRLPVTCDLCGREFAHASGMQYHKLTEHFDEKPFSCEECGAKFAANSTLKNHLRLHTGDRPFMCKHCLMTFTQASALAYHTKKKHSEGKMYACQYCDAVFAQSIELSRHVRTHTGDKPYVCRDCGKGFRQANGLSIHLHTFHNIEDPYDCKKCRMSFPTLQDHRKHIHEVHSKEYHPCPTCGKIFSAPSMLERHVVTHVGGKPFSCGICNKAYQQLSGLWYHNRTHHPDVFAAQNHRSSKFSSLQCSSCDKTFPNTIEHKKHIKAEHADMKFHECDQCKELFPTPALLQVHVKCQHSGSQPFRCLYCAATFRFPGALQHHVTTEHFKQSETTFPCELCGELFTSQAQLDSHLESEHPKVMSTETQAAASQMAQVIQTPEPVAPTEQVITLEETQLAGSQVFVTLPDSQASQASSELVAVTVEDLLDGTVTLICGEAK
Sequence of UniProt Q8IUH5 (Q8IUH5 whole entry, looked up): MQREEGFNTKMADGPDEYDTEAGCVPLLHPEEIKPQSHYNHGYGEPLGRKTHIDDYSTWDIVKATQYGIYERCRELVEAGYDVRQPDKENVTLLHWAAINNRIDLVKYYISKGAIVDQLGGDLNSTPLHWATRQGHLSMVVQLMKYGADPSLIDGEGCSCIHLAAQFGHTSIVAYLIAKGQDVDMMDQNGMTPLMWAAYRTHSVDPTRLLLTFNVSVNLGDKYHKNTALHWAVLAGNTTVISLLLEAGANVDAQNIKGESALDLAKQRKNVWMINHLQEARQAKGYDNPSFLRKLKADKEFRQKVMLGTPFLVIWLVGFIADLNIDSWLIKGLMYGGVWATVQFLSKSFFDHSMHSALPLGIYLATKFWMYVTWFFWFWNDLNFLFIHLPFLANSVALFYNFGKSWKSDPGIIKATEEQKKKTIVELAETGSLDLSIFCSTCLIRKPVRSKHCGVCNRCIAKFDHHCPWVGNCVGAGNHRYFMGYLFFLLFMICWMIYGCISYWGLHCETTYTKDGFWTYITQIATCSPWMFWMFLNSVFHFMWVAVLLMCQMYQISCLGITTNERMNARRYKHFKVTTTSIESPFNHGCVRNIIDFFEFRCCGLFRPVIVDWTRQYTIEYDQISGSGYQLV
Sequence of UniProt A4D1P6 (A4D1P6 whole entry, looked up): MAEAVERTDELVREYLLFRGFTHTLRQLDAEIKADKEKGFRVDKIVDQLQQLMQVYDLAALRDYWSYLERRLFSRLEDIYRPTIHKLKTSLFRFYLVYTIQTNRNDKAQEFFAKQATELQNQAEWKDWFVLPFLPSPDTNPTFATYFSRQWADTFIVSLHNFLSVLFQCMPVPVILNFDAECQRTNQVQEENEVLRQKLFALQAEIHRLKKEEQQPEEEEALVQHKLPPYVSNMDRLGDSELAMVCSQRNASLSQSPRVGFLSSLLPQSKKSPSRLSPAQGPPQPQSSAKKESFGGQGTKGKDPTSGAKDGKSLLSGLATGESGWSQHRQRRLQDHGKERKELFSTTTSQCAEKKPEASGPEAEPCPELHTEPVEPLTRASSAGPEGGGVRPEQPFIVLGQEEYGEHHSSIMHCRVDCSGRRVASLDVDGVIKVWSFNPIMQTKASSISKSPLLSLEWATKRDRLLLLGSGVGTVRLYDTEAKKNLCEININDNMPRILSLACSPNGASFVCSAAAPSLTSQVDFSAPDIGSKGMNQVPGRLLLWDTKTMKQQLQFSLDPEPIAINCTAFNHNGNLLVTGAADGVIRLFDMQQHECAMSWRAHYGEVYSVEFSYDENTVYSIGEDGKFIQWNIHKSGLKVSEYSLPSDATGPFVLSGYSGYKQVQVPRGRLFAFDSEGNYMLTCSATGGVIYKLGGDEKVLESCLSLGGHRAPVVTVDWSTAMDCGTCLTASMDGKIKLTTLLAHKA
Sequence of UniProt Q15906 (Q15906 whole entry, looked up): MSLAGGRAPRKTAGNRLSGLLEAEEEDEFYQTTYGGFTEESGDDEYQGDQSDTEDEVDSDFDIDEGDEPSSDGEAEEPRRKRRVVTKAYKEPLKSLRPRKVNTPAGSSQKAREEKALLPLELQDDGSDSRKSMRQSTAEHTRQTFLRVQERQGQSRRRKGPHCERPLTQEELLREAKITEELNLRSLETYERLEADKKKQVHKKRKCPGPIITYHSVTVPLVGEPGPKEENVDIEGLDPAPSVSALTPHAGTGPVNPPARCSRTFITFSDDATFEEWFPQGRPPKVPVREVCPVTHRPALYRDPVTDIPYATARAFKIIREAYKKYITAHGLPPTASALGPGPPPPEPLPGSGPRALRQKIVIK
Sequence of UniProt Q9BQA1 (Q9BQA1 whole entry, looked up): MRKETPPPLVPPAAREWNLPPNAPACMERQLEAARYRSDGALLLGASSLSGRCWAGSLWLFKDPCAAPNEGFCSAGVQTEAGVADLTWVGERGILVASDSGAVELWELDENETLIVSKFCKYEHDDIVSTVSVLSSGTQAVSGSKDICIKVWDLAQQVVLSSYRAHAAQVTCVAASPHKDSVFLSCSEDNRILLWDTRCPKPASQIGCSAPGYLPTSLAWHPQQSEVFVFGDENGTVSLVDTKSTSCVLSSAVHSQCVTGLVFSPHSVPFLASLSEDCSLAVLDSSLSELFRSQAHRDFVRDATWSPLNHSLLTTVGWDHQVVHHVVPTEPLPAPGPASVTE

Target	log2 fold change
ZDHHC17 (UniProt Q8IUH5)	-0.118
VPS72 (UniProt Q15906)	0.05
ZNF609 (UniProt O15014)	0.061
UQCRC2 (UniProt P22695)	0.02
UPF3B (UniProt Q9BZI7)	0.022
VRK2 (UniProt Q86Y07)	0.026
ZNF598 isoform 3 (UniProt Q86UK7)	0.01
ZMYM1 (UniProt Q5SVZ6)	0.03
VARS (UniProt P26640)	0.045
VAC14 (UniProt Q08AM6)	0.012
VASP (UniProt P50552)	-0.012
ZHX1 (UniProt Q9UKY1)	0.039
VPS54 (UniProt Q9P1Q0)	0.065
WDR91 (UniProt A4D1P6)	-0.009
ZBTB40 (UniProt Q9NUA8)	-0.018
YES1 (UniProt P07947)	0.589 (active)

Target	log2 fold change
WDR77 (UniProt Q9BQA1)	0.006
ZDHHC18 (UniProt Q9NUE0)	0.008
ZC2HC1A (UniProt Q96GY0)	-0.014
VPS35L (UniProt Q7Z3J2)	0.043
VPS11 (UniProt Q9H270)	0.06
VPS13C (UniProt Q709C8)	-0.009
ZMYM4 (UniProt Q5VZL5)	0.067
USP10 isoform 2 (UniProt Q14694)	0.034
XAB2 (UniProt Q9HCS7)	0.046
VAV3 isoform 4 (UniProt Q9UKW4)	-0.017
WDR3 (UniProt Q9UNX4)	0.021
VAV1 (UniProt P15498)	-0.018
WRN (UniProt Q14191)	0.03
WDR41 (UniProt Q9HAD4)	-0.009
YLPM1 (UniProt P49750)	0.033

compound: NC(=O)c1cnc(N[C@@H]2CCCC[C@@H]2N)nc1Nc1cccc(-n2nccn2)c1; test: as above
Summary of the method: as §1

Target	log2 fold change
ZDHHC17 (UniProt Q8IUH5)	-0.047
VPS72 (UniProt Q15906)	-0.03
ZNF609 (UniProt O15014)	-0.015
UQCRC2 (UniProt P22695)	-0.008
UPF3B (UniProt Q9BZI7)	-0.025
VRK2 (UniProt Q86Y07)	-0.003
ZNF598 isoform 3 (UniProt Q86UK7)	0.011
ZMYM1 (UniProt Q5SVZ6)	0.003
VARS (UniProt P26640)	0.001
VAC14 (UniProt Q08AM6)	-0.002
VASP (UniProt P50552)	-0.006
ZHX1 (UniProt Q9UKY1)	-0.047
VPS54 (UniProt Q9P1Q0)	0.089
WDR91 (UniProt A4D1P6)	-0.004
ZBTB40 (UniProt Q9NUA8)	0.004
YES1 (UniProt P07947)	0.032

Target	log2 fold change
WDR77 (UniProt Q9BQA1)	-0.008
ZDHHC18 (UniProt Q9NUE0)	0.059
ZC2HC1A (UniProt Q96GY0)	0.04
VPS35L (UniProt Q7Z3J2)	0.001
VPS11 (UniProt Q9H270)	-0.003
VPS13C (UniProt Q709C8)	-0.028
ZMYM4 (UniProt Q5VZL5)	0.021
USP10 isoform 2 (UniProt Q14694)	-0.011
XAB2 (UniProt Q9HCS7)	-0.025
VAV3 isoform 4 (UniProt Q9UKW4)	-0.054
WDR3 (UniProt Q9UNX4)	0.023
VAV1 (UniProt P15498)	0.007
WRN (UniProt Q14191)	0.089
WDR41 (UniProt Q9HAD4)	-0.032
YLPM1 (UniProt P49750)	0.041
